Measurements as given in PubChem BioAssay (Tox21).
Results filed as inconclusive are left out. Activity calls are given as the source filed them. Unless noted, the call rests on the fitted dose curve; in most records, active means well fitted curve in the direction sought with a large enough effect in the repeat runs; inconclusive means weak or mixed curves; inactive means no such curve, though single readings can be large; an effect the other way counts as inactive or inconclusive.

Key:
[1] = qHTS assay for small molecules that induce genotoxicity in human embryonic kidney cells expressing luciferase-tagged ATAD5 (AID 651632); further: nearly all actives have a fitted effect of over 15% in size
Outline: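 Genotoxicity read-out via ATAD5-luciferase: HEK293T cells, 16 hr compound incubation at 37C, Amplite detection.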

[2] = qHTS assay for small molecule agonists of the p53 signaling pathway - cell viability (AID 651633; calls by dose curve;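 further: p53RE-bla HCT reporter cells with a stable beta-lactamase p53 reporter; series mostly up to about 83 µM; nearly all actives have a fitted effect of over 30% in size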)
Outline: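 Viability counter-read: CellTiter-Glo luminescence (30 min, room temperature) in the same p53RE-bla plates. These plates had been exposed to compounds for 16 h at 37 C.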

[3] = qHTS assay for small molecules that induce genotoxicity in human embryonic kidney cells expressing luciferase-tagged ATAD5 - cell viability (AID 651634; calls by dose curve; further: nearly all actives have a fitted effect of over 25% in size)
Outline: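 Live-cell protease activity (CellTiter-Fluor, fluorescence) indicates viability. HEK293T cells with luciferase-tagged ATAD5; 15.5 hr compound treatment at 37C.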

[4] = qHTS assay for small molecule disruptors of the mitochondrial membrane potential - cell viability (AID 720634; calls by dose curve;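 further: human HepG2 liver cancer cells; series mostly up to about 83 µM; nearly all actives have a fitted effect of over 20% in size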)
Outline: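 Human hepatoma HepG2 cells were treated for 1 hr with test chemicals, then given m-MPI dye and CellTiter-Glo. Cell viability reflects luminescence proportional to cellular ATP.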

[5] = qHTS assay to test for compound auto fluorescence at 590 nm (red) in HepG2 cells (AID 720674)
Outline: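 We screened compounds on adherent HepG2 cells, incubating them for an hour at 37 C in 5% CO2 before reading emission at 590 nm under 540 nm excitation; values reflect equivalence to Rose Bengal sodium fluorescence.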

[6] = qHTS assay to test for compound auto fluorescence at 535 nm (green) in HepG2 cells (AID 720675)
[7] = qHTS assay to test for compound auto fluorescence at 460 nm (blue) in HEK293 cells (AID 720678)
Outline: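 Blue read-out at excitation 405 nm and emission 460 nm follows overnight compound exposure of HEK293 cells at 37C in 5% CO2. Activity is given as auto fluorescence equivalency to triamterene.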

[8] = qHTS assay to test for compound auto fluorescence at 590 nm (red) in HEK293 cells (AID 720679)
Outline: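 Red channel, Ex/Em 540/590nm; signal expressed as equivalency to Rose Bengal sodium. HEK293, 2,000 cells/well, 10% dialyzed FBS; 23 nL compound pinned after 4-5 hr attachment; overnight 37C/5% CO2 before reading.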

[9] = qHTS assay to test for compound auto fluorescence at 535 nm (green) in HEK293 cells (AID 720680)
[10] = qHTS assay to test for compound auto fluorescence at 460 nm (blue) in HEK293 cell free culture (AID 720681)
Outline: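 Blue fluorescence (Ex 405/Em 460 nm, triamterene-equivalent) was read immediately after pin transfer of compound or DMSO into medium (DMEM, 10% FBS) without cells.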

[11] = qHTS assay to test for compound auto fluorescence at 535 nm (green) in HEK293 cell free culture (AID 720682)
Outline: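 DMEM + 10% FBS, cell-free; cpd or DMSO pinned in; Ex485/Em535 read; output as fluorescein-equivalent signal.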

[12] = qHTS assay to test for compound auto fluorescence at 590 nm (red) in HEK293 cell free culture (AID 720683)
Outline: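 Red-channel autofluorescence of compounds in culture medium (DMEM, 10% FBS), no cells, measured at 540/590 nm. Rose Bengal sodium is the reference fluorophore for equivalence.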

[13] = qHTS assay to test for compound auto fluorescence at 590 nm (red) in HepG2 cell free culture (AID 720684)
Outline: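 Steps: dispense MEM/10% FBS medium, no cells; pin compound or DMSO vehicle; read red channel, Ex/Em 540/590 nm. Output given as Rose Bengal sodium equivalents.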

[14] = qHTS assay to test for compound auto fluorescence at 535 nm (green) in HepG2 cell free culture (AID 720686)
[15] = qHTS assay to test for compound auto fluorescence at 460 nm (blue) in HepG2 cells (AID 720687)
Outline: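 Blue-channel autofluorescence (Ex/Em 405/460 nm, triamterene-equivalent) was measured after 1 hr compound exposure at 37 C, 5% CO2. Cells were HepG2, plated overnight at 37 C in MEM plus 10% FBS.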

[16] = target: Glucocorticoid receptor (Homo sapiens) (UniProt P04150); experiment: qHTS assay to identify small molecule agonists of the glucocorticoid receptor (GR) signaling pathway (AID 720691; active means well fitted activation curve with a large enough effect in the signal ratio in the repeat runs, not every such curve was filed as active; the % refers to the signal ratio)
Outline: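 Beta-lactamase reporter activity, read as fluorescence intensity, was measured in GR-bla HeLa cells exposed to compounds for 18 h at 37 C and then loaded with LiveBLAzer B/G FRET substrate for 2 h at room temperature.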

[17] = target: Glucocorticoid receptor (Homo sapiens) (UniProt P04150); experiment: qHTS assay to identify small molecule antagonists of the glucocorticoid receptor (GR) signaling pathway (AID 720692; active means well fitted inhibition curve with a large enough effect in the signal ratio in the repeat runs, not every such curve was filed as active; the % refers to the signal ratio)
Outline: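 Fluorescence from cleaved LiveBLAzer B/G FRET substrate reports GRE-driven beta-lactamase in HeLa cells; compounds are tested against 5 nM dexamethasone (final) over 18 h at 37 C, substrate incubation 2 h at room temperature.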

[18] = qHTS assay for small molecule disruptors of the mitochondrial membrane potential (AID 720635)
Outline: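 Mitochondrial membrane potential tracked with Mito-MPS dye, red aggregates (ex 540/em 590 nm) against green monomers (ex 490/em 535 nm). Compound treatment 1 hr at 37C, dye 30 min in HepG2.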

[19] = qHTS assay to test for compound auto fluorescence at 460 nm (blue) in HepG2 cell free culture (AID 720685)
Outline: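 Compound (23 nL) or DMSO pinned into cell-free MEM with 10% FBS; blue fluorescence read at 405/460 nm excitation/emission, expressed as auto-fluorescence equivalency to triamterene.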

Measured: Potency

Sequence of Glucocorticoid receptor (Homo sapiens) (P04150 whole entry, looked up): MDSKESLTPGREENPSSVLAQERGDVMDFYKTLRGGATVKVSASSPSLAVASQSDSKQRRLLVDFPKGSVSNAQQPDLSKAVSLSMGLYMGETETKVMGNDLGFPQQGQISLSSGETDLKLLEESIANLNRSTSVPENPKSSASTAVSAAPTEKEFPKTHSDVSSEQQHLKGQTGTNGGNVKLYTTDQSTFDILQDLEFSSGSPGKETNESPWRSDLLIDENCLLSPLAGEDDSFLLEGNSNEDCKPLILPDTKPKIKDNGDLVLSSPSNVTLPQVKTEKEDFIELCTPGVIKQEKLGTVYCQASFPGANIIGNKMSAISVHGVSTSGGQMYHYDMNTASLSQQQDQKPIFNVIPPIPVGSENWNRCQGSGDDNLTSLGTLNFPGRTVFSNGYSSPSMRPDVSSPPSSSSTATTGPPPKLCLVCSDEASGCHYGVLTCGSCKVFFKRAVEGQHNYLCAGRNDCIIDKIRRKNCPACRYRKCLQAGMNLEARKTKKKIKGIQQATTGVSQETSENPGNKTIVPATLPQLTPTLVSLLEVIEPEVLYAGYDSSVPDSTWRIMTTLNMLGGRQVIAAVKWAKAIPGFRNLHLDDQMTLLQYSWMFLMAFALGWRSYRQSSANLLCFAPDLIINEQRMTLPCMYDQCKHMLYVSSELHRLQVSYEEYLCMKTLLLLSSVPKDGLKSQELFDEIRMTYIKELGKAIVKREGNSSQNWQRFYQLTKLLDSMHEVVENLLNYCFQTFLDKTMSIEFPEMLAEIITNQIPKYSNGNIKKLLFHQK

CCCCC(CC)COC(=O)COc1cc(Cl)c(Cl)cc1Cl (centres undefined)
not listed: [18] | [19]
inactive: all other assays above

N#Cc1ccc(C(c2ccc(C#N)cc2)n2cncn2)cc1
not listed: [15] | [17] | [19]
inactive: all other assays above

Cn1cnc2c(F)c(Nc3ccc(Br)cc3Cl)c(C(=O)NOCCO)cc21
not listed: [15] | [17] | [18]
inactive: all other assays above
